Most compounds without a hit are left out; they make up all but 4.7% or so of the library.
ATG4B inh: ATG4B protease inhibitors, primary screen, biochemical, fluorescence, uHTS. ATG4B cleavage of LC3-PLA2, NBD-HPC fluorescence, 1 h. inhibition, % at 8.33 µM. 0.51% of 340,000 active. AID 504462, 2011; in the data active = inhibition above about 40%
Target sequence (Q9Y4P1 whole entry, looked up): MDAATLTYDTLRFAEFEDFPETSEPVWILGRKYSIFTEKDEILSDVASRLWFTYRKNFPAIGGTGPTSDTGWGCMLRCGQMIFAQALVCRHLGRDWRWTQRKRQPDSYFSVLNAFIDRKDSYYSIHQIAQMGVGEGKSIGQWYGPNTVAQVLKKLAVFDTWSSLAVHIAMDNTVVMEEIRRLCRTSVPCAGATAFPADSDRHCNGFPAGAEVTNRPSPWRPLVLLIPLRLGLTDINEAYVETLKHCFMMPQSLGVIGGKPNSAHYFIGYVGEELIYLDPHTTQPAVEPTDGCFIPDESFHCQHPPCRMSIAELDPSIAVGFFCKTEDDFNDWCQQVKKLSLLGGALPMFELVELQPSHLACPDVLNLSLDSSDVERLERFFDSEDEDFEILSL
tim10-1 inh: growth inhibitors of tim10-1 mutant yeast, primary screen, luminescence, uHTS; S. cerevisiae tim10-1 ts strain growth, BacTiter-Glo, 24 h; inhibition, % at 20 µM; 2.2% of 330,000 active; AID 463190, 2010;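 active = inhibition of at least 40%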;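 also: mutant grown at 25 °C; 0% = DMSO wells with yeast and 100% = wells holding no yeast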
tim23-1 inh: growth inhibitors of tim23-1 mutant yeast, primary screen, luminescence, uHTS. 1.3% of 330,000 active. inhibition, % at 20 µM. AID 463212, 2010. S. cerevisiae tim23-1 growth, BacTiter-Glo luminescence, 24 h;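 active = growth inhibition of the mutant yeast at or above 50%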;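 also: temperature-sensitive mutant grown at 25 °C; plate controls were DMSO-treated mutant yeast for no effect and medium wells lacking yeast for full effect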
PfHsp90 set2: growth inhibition of PfHsp90-expressing yeast, primary screen, antimalarial PfHsp90 inhibitor project, S. cerevisiae, BacTiter-Glo luminescence, single point, set 2; inhibition, % at 9.4 µM; 0.32% of 310,000 active; BacTiter-Glo ATP, 48 h; yeast lacking PDR1 and PDR3 efflux regulators;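 active = every replicate shows inhibition above about 80%, whatever the replicate mean, limit read from the data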;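 also: 0% = DMSO neutral controls and 100% = 20 µM radicicol positive controls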
TIM10 inh: growth inhibitors of isogenic TIM10 control yeast, primary screen, counter-screen for tim10-1 yeast inhibitor project, luminescence, uHTS; S. cerevisiae TIM10 strain growth, BacTiter-Glo luminescence, 24 h; inhibition, % at 10 µM; 1.4% of 330,000 active;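 active = inhibition of 40% or more at the single tested concentration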;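 also: wild-type TIM10 isogenic control strain grown at permissive 25 °C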
SKKanGAS inh: S. pyogenes SKKanGAS growth inhibitors in kanamycin, primary screen, streptokinase expression inhibitor project, SKKanGAS strain, BacTiter-Glo luminescence. 1.3% of 300,000 active. 6 h. inhibition, % at 7.5 µM. AID 1662, 2009;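 active = mean replicate score, as percent of positive control median, at least 50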;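 also: strain carries kanamycin resistance gene driven by streptokinase promoter and grows in 40 µg/ml kanamycin; loss of luminescence reflects streptokinase promoter inhibition or plain growth inhibition; 0% = median of DMSO wells and 100% = positive control at its reference dose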
ATG4B conf: ATG4B protease inhibitors, retest, confirmation, biochemical, fluorescence, single concentration; AID 504757, 2011; inhibition, % at 8.33 µM; shares compounds with ATG4B inh; 92% of 320 active; ATG4B protease fluorescent substrate cleavage assay; in the data active = inhibition above about 39%
PLA2 ctr: PLA2 enzyme inhibition, counter-screen for ATG4B inhibitor project, biochemical, single concentration, uHTS hits | 66% of 1,600 active | shares compounds with ATG4B inh | inhibition, % at 8.33 µM | purified PLA2, NBD-C6-HPC fluorescence, 45 min; in the data active = inhibition above about 50%
Target sequence (P04054 whole entry, looked up): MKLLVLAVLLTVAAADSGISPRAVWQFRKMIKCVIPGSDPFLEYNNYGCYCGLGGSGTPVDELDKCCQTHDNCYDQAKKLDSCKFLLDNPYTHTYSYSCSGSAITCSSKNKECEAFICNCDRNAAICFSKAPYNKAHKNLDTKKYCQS
Numbers without * were called inactive; · = no result given.

SMILES	ATG4B inh	tim10-1 inh	tim23-1 inh	PfHsp90 set2	TIM10 inh	SKKanGAS inh	PLA2 ctr	others
Cc1c(N=Cc2ccncc2)c(=O)n(-c2ccccc2)n1C	-1.6	17.8	2.1	1.1	5.8	-5.7	·
O=C(NC1CCc2ccccc21)C1CCN(S(=O)(=O)c2ccc(Cl)cc2)CC1 (stereo unspecified)	46.1*	20.9	-1.6	18.2	9.3	14.3	39.7
NCCCn1c(C(=O)c2ccc(Cl)cc2)c2ccc([N+](=O)[O-])cc2[n+]1[O-]	22.1	12.7	17.2	-31.2	7.6	13.5	·
COc1ccc(-n2c(CCc3ccccc3)nnc2SCC(=O)c2ccccc2)cc1	60.4*	27.3	43.6	3.0	30.0	-2.3	61.2*
COc1ccc(S(=O)(=O)Nc2ccccc2SC)cc1C	5.5	24.5	24.7	-14.7	10.5	-10.6	·
Cc1ccc(S(=O)(=O)N2CCC(C(=O)NCc3ccccc3Cl)CC2)cc1	45.6*	16.3	14.8	1.1	2.0	-8.6	45.0	ATG4B conf=67.3*
CN1/C(=C\C(=O)c2cccs2)C(C)(C)c2ccccc21	4.0	27.0	33.0	9.8	-2.1	-3.9	·
COC(=O)c1ccc(N2C(=O)CC(SCC(=O)Nc3ccc(OC)cc3)C2=O)cc1 (stereo unspecified)	-15.0	21.0	27.6	2.1	13.1	-1.1	·
N#Cc1c(NC(=O)Cn2c(=O)oc3ccccc32)oc(-c2ccccc2)c1-c1ccccc1	50.3*	3.8	0.5	3.4	0.3	32.0	57.7*
COc1ccc(Cl)cc1-n1c(=S)sc2c(=O)[nH]c(SCC(=O)NCCC(C)C)nc21	41.5*	15.8	16.8	13.3	14.5	17.9	41.2	ATG4B conf=73.4*
CCc1cc2c(SCC(=O)Nc3ccc(Cl)cn3)ncnc2s1	4.1	·	·	-9.9	·	·	·
COc1ccc2c(CC(=O)OCC(=O)c3ccccc3OC)coc2c1	18.6	28.2	30.8	·	5.4	-10.5	·
COc1ccc(NS(=O)(=O)c2cccc(NC(=O)NC3CCCCC3)c2)cc1	54.4*	8.7	6.1	-30.7	8.6	17.7	64.8*
Cn1c2ccc(F)cc2c2nnc(SCCN3CCCCC3)nc21	0.3	11.0	6.0	-4.4	22.3	1.6	·
O=C(c1ccc(Cl)cc1)c1oc2ccccc2c1CS(=O)c1ccccc1 (stereo unspecified)	53.7*	17.2	47.2	9.2	23.7	7.8	58.9*
Cc1ccc(C2CC(C(F)(F)F)n3ncc(C(N)=O)c3N2)cc1 (stereo unspecified)	-10.3	2.2	10.2	-5.1	-4.4	-4.5	·
Cc1ccc(S(=O)(=O)Nc2nc3ccccc3nc2N2CCN(c3ccccc3F)CC2)cc1	61.2*	5.9	15.0	9.8	9.5	23.4	69.2*
CCc1nc(N2CCN(C(=O)c3ccccc3)CC2)c2c3c(sc2n1)CCCC3	74.9*	29.4	6.1	·	6.9	15.6	82.4*
O=[N+]([O-])c1ccc(N/N=C/c2c[nH]c3ccccc23)c(S(=O)(=O)Nc2ccc(Cl)cc2)c1	42.3*	19.6	11.6	-1.9	6.7	76.7*	52.8*
COc1ccc([N+](=O)[O-])cc1C1NN=C(c2ccccc2O)S1 (stereo unspecified)	-11.9	2.5	-0.6	·	-1.3	-2.6	·
Fc1ccc(C2c3[nH]c4ccccc4c3CCN2Cc2cccn2-c2ncccn2)cc1 (stereo unspecified)	40.8*	16.2	17.2	-18.6	23.3	3.0	36.2	ATG4B conf=70.3*
O=C(Cn1cccc1C(=O)c1ccccc1)NCCC1=CCCCC1	43.3*	-14.8	28.9	-10.4	-7.9	1.1	42.4	ATG4B conf=61.7*
O=C(N/N=C/c1ccc(-c2ccc(S(=O)(=O)Nc3ncccn3)cc2)o1)c1cc2ccccc2cc1O	75.1*	-37.9	-23.9	2.1	-22.6	8.8	16.4	ATG4B conf=37.5
O=C(O)CN1C(=O)/C(=C\c2cc(Br)ccc2OCc2ccccc2Cl)SC1=S	49.8*	16.7	33.4	-1.2	24.7	94.6*	81.1*
CCOc1ccc(C(=O)Nc2cc(NC(=O)c3ccc(OCC)c(Cl)c3)cc(C(=O)O)c2)cc1Cl	47.5*	15.2	16.2	-54.1	24.4	28.6	59.8*
SMILES	ATG4B inh	tim10-1 inh	tim23-1 inh	PfHsp90 set2	TIM10 inh	SKKanGAS inh	PLA2 ctr	others
Cc1ccc(-c2ccc(SCC(=O)c3ccccc3)nn2)cc1	24.8	3.8	22.5	-18.4	25.2	-10.8	·
NC(=O)C1CCN(c2nc(-c3cc4ccccc4o3)cs2)CC1	45.3*	18.2	40.5	-1.7	14.9	·	49.5
COc1ccc(-n2sc3ccc(F)cc3c2=O)cc1	-8.7	26.5	27.9	-45.9	28.7	·	·
COc1cc(/C=C/C(=O)N2CCCN(C(=O)/C=C/c3cc(OC)c(OC)c(OC)c3)CC2)cc(OC)c1OC	-3.5	19.6	15.9	-20.3	2.3	-8.8	·
COc1ccc(CCN2C(=O)NC(NS(=O)(=O)c3ccc(NC(C)=O)cc3)(C(F)(F)F)C2=O)cc1OC (stereo unspecified)	-1.9	-16.5	-4.6	-2.9	-12.8	3.9	·
Cc1cc2cc(CNC(=S)NC3CCCCC3)ccc2n1C	10.4	5.2	31.6	-27.0	15.8	-3.8	·
O=C(c1ccc([N+](=O)[O-])o1)N1CCCCCC1	5.5	-37.6	42.2	-20.5	-2.1	·	·
CCNC(=O)c1ccccc1NC(=O)c1cccc(S(=O)(=O)N2CCOCC2)c1	-4.6	19.1	9.2	-19.8	-5.0	25.4	·
Nc1nc(SCc2nnc(SCC(=O)O)n2-c2ccccc2)nc2sc3c(c12)CCCC3	46.1*	14.4	5.1	-2.5	13.3	-4.1	63.0*
Fc1ccc(C2CC(c3ccco3)=Nc3ccccc3S2)cc1 (stereo unspecified)	45.6*	13.2	13.3	21.7	19.1	8.9	66.6*
O=C(/C=C/N1CCOCC1)c1coc2ccccc12	43.9*	2.5	5.6	-2.5	6.9	5.6	24.7
CSc1c(CC(=O)Nc2ccccc2)n(Cc2ccccc2)c2ccccc12	1.1	-1.0	7.2	6.9	0.5	-4.7	·

Screens deposited in PubChem BioAssay by several laboratories.
